Laboratory results published in article PMC7862700, “An all-to-all approach to the identification of sequence-specific readers for epigenetic DNA modifications on cytosine”.

What was measured:
Assay in all cases: DAPPL (digital affinity profiling via proximity ligation, sequencing); 10 mM Tris-HCl pH 7.5, 50 mM NaCl, 1 mM DTT, 4% glycerol, room temperature, 30 min; GST-TFs on glutathione beads, 16-mer random dsDNA library, 0.1% formaldehyde crosslink after washing; high values mean tight binding
FLI1 = biological target: T1, FLI1 (Homo sapiens, UniProt Q01543 1-452); conditions: protein: recombinant; tags: N-terminal GST; dsDNA, one strand shown
T1 sequence: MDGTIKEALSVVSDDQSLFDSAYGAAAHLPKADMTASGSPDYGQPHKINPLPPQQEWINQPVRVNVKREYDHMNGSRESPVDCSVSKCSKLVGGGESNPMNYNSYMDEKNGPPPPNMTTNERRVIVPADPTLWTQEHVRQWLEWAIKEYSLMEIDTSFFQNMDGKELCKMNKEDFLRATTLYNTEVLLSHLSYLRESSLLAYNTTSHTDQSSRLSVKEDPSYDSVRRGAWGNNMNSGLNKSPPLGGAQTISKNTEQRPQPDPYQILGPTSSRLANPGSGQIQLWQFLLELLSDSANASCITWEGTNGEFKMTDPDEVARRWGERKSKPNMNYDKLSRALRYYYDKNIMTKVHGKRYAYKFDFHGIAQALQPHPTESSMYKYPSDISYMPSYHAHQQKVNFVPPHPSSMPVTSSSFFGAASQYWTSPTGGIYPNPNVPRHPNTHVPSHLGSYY
Summary of the method: (§1)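 A tag-only sample was pooled with DNA-barcoded human transcription factors that had been expressed in yeast as GST fusions and captured on glutathione beads. The pools were incubated for 30 min at room temperature with 200 nmole of a random double-stranded 16-mer DNA library in Tris/NaCl/DTT/glycerol buffer, then washed, crosslinked with 0.1% formaldehyde, proximity-ligated (BsaI/T4 ligase, 1 h, 37 °C), PCR-amplified and sequenced on an Illumina NextSeq500. Binding signal is each hexamer's read frequency for a factor divided by its frequency for the tag-only sample.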

ELK1 = biological target: T2, ELK1 (Homo sapiens, UniProt P19419 1-428); conditions: protein: recombinant; tags: N-terminal GST; dsDNA, one strand shown
T2 sequence: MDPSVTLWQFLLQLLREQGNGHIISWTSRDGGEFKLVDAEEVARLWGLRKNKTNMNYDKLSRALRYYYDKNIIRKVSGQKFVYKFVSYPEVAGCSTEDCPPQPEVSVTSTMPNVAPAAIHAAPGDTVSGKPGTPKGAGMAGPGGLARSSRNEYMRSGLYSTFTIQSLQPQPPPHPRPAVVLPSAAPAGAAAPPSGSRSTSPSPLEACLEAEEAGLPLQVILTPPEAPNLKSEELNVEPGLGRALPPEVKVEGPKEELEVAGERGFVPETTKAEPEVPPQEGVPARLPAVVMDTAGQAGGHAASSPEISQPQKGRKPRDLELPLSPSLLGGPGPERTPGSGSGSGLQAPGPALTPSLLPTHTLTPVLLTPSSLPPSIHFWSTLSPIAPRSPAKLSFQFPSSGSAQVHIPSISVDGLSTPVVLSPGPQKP
Summary of the method: as §1

GABPA = biological target: T3, GABPA (Homo sapiens, UniProt Q06546 1-454); conditions: protein: recombinant; tags: N-terminal GST; dsDNA, one strand shown
T3 sequence: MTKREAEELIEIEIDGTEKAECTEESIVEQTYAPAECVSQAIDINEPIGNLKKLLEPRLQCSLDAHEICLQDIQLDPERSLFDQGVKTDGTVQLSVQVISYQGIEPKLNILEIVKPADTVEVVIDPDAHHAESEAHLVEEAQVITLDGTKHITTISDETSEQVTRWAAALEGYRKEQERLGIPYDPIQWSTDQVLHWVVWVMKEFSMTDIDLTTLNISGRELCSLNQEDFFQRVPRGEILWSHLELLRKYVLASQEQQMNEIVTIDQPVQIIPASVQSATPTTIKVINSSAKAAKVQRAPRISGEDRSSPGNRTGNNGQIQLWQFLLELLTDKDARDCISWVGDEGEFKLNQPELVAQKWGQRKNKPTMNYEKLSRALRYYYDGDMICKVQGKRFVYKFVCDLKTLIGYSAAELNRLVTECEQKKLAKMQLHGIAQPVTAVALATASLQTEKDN
Summary of the method: as §1

ERG = biological target: T4, ERG (Homo sapiens, UniProt P11308 1-479); conditions: protein: recombinant; tags: N-terminal GST; dsDNA, one strand shown
T4 sequence: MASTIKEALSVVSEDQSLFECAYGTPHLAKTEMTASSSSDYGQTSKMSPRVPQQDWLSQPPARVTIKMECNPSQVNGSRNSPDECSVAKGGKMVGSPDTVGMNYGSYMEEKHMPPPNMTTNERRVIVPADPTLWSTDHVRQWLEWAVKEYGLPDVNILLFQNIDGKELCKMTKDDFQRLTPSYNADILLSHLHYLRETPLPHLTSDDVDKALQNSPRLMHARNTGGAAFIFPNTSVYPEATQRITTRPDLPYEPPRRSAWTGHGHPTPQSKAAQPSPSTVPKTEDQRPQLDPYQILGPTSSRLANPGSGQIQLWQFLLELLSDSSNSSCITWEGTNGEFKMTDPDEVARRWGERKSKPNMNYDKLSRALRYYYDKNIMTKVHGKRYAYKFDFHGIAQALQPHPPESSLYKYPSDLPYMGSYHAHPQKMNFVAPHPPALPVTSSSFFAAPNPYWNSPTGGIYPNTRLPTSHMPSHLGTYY
Summary of the method: as §1

ELF1 = ELF1 (Homo sapiens, UniProt P32519 1-619); conditions: protein: recombinant; tags: N-terminal GST; dsDNA, one strand shown
ELF1, sequence (P32519 whole entry): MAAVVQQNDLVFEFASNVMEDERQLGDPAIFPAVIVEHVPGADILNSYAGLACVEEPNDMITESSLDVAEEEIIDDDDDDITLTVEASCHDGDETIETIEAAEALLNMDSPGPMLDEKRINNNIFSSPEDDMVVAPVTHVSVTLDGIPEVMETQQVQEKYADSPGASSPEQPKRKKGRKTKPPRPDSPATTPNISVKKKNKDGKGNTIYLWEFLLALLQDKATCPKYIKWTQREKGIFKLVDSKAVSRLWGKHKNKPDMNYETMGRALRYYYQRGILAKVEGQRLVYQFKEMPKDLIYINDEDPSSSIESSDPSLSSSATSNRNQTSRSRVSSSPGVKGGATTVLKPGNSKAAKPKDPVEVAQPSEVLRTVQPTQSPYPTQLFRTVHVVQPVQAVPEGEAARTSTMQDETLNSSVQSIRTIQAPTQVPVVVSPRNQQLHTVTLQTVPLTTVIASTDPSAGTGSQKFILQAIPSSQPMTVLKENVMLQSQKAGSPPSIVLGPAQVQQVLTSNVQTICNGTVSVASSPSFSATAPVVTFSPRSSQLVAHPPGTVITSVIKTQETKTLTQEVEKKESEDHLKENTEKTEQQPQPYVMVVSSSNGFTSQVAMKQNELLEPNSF
Summary of the method: as §1

EHF = biological target: T5, EHF (Homo sapiens, UniProt Q9NZC4 1-300); conditions: protein: recombinant; tags: N-terminal GST; dsDNA, one strand shown
T5 sequence: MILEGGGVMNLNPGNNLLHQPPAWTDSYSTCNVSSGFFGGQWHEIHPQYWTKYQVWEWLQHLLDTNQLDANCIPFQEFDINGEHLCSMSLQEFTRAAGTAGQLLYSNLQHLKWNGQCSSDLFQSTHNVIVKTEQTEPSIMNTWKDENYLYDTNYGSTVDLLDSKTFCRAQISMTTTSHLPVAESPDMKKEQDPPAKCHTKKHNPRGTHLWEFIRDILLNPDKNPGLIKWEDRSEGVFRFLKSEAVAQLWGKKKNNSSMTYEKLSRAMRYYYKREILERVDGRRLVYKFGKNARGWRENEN
Summary of the method: as §1

SPI1 = SPI1 (Homo sapiens, UniProt P17947 1-270); conditions: protein: recombinant; tags: N-terminal GST; dsDNA, one strand shown
Summary of the method: as §1

SPIB = SPIB (Homo sapiens, UniProt Q01892 1-262); conditions: protein: recombinant; tags: N-terminal GST; dsDNA, one strand shown
SPIB, sequence (Q01892 whole entry): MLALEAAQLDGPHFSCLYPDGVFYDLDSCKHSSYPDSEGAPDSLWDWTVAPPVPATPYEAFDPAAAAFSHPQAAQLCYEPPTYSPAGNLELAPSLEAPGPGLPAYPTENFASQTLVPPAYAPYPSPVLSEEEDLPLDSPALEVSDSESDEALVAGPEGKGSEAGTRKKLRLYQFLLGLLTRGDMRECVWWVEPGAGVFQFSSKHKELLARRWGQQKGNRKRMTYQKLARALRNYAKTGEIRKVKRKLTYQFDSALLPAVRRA
Summary of the method: as §1

ELK3 = biological target: T6, ELK3 (Homo sapiens, UniProt P41970 1-407); conditions: protein: recombinant; tags: N-terminal GST; dsDNA, one strand shown
T6 sequence: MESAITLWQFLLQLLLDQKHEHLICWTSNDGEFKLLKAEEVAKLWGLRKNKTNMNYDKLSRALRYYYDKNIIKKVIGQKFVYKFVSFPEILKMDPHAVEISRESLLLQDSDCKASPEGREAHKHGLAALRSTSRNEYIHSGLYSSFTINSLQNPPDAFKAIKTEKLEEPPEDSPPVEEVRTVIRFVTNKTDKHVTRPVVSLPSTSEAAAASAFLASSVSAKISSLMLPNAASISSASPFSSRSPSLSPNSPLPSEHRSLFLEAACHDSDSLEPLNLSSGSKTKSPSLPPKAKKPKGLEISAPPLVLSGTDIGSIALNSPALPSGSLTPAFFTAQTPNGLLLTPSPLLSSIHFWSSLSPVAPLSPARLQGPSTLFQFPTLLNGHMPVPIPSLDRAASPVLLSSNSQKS
Summary of the method: as §1

FEV = biological target: T7, FEV (Homo sapiens, UniProt Q99581 1-238); conditions: protein: recombinant; tags: N-terminal GST; dsDNA, one strand shown
T7 sequence: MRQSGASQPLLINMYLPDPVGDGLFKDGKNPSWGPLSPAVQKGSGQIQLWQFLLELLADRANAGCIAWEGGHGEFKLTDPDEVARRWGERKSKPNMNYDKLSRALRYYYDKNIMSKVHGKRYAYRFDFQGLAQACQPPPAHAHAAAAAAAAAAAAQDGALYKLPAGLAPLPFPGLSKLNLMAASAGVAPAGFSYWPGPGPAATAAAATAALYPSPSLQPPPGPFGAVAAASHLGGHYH
Summary of the method: as §1

ETV5 = ETV5 (Homo sapiens, UniProt P41161 1-510); conditions: protein: recombinant; tags: N-terminal GST; dsDNA, one strand shown
ETV5, sequence (P41161 whole entry): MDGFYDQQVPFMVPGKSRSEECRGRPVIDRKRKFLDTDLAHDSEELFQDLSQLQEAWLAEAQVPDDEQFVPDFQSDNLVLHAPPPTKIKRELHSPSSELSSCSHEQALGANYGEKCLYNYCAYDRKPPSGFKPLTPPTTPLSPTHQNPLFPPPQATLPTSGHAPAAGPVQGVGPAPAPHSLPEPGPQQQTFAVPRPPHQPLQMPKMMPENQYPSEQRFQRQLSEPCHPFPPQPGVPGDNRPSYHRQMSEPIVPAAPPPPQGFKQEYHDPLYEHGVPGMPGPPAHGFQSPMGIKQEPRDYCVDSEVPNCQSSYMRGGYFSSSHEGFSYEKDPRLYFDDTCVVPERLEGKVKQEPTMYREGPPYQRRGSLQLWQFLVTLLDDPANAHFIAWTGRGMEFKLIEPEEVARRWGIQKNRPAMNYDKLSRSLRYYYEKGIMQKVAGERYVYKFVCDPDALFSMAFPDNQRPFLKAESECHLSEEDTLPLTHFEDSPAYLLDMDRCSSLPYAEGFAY
Summary of the method: as §1

HSF1 = HSF1 (Homo sapiens, UniProt Q00613 1-529); conditions: protein: recombinant; tags: N-terminal GST; chain copies: 3; dsDNA, one strand shown
HSF1, sequence (Q00613 whole entry): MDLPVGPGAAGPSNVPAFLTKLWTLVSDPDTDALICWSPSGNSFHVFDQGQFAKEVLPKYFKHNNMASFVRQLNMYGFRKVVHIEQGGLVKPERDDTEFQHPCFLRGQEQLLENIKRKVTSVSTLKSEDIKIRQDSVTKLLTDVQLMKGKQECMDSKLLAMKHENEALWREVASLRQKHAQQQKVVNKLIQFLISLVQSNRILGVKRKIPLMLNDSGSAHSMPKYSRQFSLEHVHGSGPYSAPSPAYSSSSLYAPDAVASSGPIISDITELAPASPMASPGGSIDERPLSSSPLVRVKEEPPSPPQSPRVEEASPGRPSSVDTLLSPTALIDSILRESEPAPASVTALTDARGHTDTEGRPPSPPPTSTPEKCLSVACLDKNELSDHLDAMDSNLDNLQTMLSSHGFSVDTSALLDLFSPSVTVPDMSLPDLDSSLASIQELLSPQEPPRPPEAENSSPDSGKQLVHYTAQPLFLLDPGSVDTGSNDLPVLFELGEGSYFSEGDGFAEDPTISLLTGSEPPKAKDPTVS
Summary of the method: as §1

SPIC = biological target: T8, SPIC (Homo sapiens, UniProt Q8N5J4 1-248); conditions: protein: recombinant; tags: N-terminal GST; dsDNA, one strand shown
T8 sequence: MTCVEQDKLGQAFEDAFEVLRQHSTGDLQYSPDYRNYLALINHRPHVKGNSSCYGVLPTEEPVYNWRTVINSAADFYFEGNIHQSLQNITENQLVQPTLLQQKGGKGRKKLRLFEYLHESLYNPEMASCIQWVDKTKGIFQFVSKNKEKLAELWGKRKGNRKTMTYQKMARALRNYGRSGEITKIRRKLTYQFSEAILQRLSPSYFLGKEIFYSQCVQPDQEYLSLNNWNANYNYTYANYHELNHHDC
Summary of the method: as §1

ELF4 = ELF4 (Homo sapiens, UniProt Q99607 1-663); conditions: protein: recombinant; tags: N-terminal GST; dsDNA, one strand shown
ELF4, sequence (Q99607 whole entry): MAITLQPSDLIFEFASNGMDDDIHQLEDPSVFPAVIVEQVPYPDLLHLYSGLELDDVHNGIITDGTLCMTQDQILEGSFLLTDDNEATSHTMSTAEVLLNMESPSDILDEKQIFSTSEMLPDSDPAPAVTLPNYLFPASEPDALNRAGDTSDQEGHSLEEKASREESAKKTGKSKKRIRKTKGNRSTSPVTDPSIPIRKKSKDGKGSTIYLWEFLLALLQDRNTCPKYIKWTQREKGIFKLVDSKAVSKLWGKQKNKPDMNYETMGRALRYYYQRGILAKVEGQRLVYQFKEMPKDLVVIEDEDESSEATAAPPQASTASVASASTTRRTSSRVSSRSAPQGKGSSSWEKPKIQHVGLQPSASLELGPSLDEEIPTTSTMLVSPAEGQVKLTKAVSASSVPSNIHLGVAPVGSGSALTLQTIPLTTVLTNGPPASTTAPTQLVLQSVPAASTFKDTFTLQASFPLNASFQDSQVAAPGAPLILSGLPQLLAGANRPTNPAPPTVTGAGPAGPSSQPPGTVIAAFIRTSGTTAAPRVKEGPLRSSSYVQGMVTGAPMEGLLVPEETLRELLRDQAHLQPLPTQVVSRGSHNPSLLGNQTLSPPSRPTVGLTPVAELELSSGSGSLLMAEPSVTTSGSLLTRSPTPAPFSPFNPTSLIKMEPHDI
Summary of the method: as §1

ELK4 = biological target: T9, ELK4 (Homo sapiens, UniProt P28324-2 1-405); conditions: protein: recombinant; tags: N-terminal GST; dsDNA, one strand shown
T9 sequence: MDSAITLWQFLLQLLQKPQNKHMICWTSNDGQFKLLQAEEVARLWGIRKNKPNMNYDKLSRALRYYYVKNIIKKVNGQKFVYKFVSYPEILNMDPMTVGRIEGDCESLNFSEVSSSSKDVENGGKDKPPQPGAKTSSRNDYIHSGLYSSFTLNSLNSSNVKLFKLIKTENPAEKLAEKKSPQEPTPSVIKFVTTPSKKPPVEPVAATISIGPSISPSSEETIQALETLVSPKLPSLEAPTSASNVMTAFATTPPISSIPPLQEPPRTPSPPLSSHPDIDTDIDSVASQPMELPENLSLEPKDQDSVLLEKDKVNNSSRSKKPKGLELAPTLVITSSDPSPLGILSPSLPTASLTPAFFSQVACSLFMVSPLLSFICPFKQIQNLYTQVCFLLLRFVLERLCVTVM
Summary of the method: as §1

ETV2 = biological target: T10, ETV2 (Homo sapiens, UniProt O00321 1-342); conditions: protein: recombinant; tags: N-terminal GST; dsDNA, one strand shown
T10 sequence: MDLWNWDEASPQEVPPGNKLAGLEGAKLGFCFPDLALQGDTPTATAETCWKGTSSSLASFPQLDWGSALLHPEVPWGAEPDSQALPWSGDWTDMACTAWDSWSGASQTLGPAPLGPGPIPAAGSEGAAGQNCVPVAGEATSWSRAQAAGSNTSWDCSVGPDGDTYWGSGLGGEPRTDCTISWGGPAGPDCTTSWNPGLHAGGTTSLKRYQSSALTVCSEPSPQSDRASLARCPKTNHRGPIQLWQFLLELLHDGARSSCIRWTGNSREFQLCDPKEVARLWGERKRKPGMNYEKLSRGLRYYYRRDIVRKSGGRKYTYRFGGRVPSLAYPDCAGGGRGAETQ
Summary of the method: as §1

ELF3 = biological target: T11, ELF3 (Homo sapiens, UniProt P78545 1-371); conditions: protein: recombinant; tags: N-terminal GST; dsDNA, one strand shown
T11 sequence: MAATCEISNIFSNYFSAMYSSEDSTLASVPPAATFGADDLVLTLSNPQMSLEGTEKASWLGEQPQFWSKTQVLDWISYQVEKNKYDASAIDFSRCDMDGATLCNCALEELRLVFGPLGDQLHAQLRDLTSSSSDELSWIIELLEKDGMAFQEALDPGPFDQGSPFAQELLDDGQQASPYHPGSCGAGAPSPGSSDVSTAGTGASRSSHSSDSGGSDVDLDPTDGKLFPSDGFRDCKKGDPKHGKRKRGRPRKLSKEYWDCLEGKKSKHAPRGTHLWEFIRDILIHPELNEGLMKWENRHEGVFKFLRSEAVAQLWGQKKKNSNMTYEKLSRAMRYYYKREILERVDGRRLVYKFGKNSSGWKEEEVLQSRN
Summary of the method: as §1

CRX = CRX (Homo sapiens, UniProt O43186 1-299); conditions: protein: recombinant; tags: N-terminal GST; dsDNA, one strand shown
CRX, sequence (O43186 whole entry): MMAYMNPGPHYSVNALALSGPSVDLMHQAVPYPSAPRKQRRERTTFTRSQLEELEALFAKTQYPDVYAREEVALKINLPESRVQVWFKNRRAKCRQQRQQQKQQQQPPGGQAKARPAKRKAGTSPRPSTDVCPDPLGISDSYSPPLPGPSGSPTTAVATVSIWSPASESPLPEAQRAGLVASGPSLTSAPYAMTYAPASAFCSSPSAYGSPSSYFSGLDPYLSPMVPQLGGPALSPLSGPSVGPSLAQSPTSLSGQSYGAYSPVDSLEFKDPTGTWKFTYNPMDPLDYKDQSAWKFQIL
Summary of the method: as §1

ETV1 = ETV1 (Homo sapiens, UniProt P50549 1-477); conditions: protein: recombinant; tags: N-terminal GST; dsDNA, one strand shown
ETV1, sequence (P50549 whole entry): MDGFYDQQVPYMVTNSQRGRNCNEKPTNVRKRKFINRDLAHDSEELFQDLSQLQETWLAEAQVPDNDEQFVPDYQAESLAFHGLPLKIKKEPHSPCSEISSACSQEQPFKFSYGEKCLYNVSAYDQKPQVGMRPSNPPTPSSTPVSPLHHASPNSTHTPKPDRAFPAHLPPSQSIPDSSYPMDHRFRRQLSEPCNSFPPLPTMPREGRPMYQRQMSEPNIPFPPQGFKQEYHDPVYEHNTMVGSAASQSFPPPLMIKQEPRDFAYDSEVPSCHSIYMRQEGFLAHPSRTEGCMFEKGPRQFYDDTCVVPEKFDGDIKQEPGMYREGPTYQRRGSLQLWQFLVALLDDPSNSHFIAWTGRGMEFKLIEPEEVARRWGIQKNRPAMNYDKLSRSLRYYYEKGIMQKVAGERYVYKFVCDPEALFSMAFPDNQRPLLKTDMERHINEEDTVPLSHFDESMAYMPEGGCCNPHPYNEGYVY
Summary of the method: as §1

Sequence: AATTCG
- binding signal (FLI1): 1.29 fold enrichment (6-mer frequency, TF over GST control)
- binding signal (ELK1): 1.26 fold enrichment (6-mer frequency, TF over GST control)
- binding signal (GABPA): 1.24 fold enrichment (6-mer frequency, TF over GST control)
- binding signal (ERG): 1.3 fold enrichment (6-mer frequency, TF over GST control)
- binding signal (ELF1): 1.29 fold enrichment (6-mer frequency, TF over GST control)
- binding signal (EHF): 1.23 fold enrichment (6-mer frequency, TF over GST control)
- binding signal (SPI1): 1.13 fold enrichment (6-mer frequency, TF over GST control)
- binding signal (SPIB): 1.38 fold enrichment (6-mer frequency, TF over GST control)
- binding signal (ELK3): 1.29 fold enrichment (6-mer frequency, TF over GST control)
- binding signal (FEV): 1.26 fold enrichment (6-mer frequency, TF over GST control)
- binding signal (ETV5): 1.31 fold enrichment (6-mer frequency, TF over GST control)
- binding signal (HSF1): 1.76 fold enrichment (6-mer frequency, TF over GST control)
- binding signal (SPIC): 1.43 fold enrichment (6-mer frequency, TF over GST control)
- binding signal (ELF4): 1.26 fold enrichment (6-mer frequency, TF over GST control)
- binding signal (ELK4): 1.23 fold enrichment (6-mer frequency, TF over GST control)
- binding signal (ETV2): 1.19 fold enrichment (6-mer frequency, TF over GST control)
- binding signal (ELF3): 1.3 fold enrichment (6-mer frequency, TF over GST control)
- binding signal (CRX): 1.57 fold enrichment (6-mer frequency, TF over GST control)
- binding signal (ETV1): 1.18 fold enrichment (6-mer frequency, TF over GST control)
